# DAX1 inh-1 = DAX1 (NR0B1) inhibitors, primary screen, cell-based, HEK293, Gal4-DAX1, luciferase luminescence; HEK293 Gal4-DAX1 luciferase reporter; inhibition, % at 6.75 µM; 0.99% of 340,000 active;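 active = inhibition above the mean over all tested compounds plus 3 SD, cut at about 4.2% in these data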;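 note: inhibition shows as a rise in luminescence from relieved DAX1 repression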
# hcDAF12 agonist = H. contortus DAF-12 nuclear receptor activators, primary screen, cell-based, luminescence, HEK293, lit1-tk-luc reporter; HEK293 hcDAF-12 lit1-tk-luc reporter; 0% DMSO, 100% Δ7-dafachronic acid; activation, % at 6.8 µM; 1.4% of 370,000 active;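 active = activation above the mean of all tested compounds plus 3 SD, cut at about 5.5% in these data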
# ssDAF-12 act = S. stercoralis DAF-12 nuclear receptor activators, primary screen, cell-based, luminescence, HEK293, GRIP1 co-expression, lit1-tk-luc. HEK293 ssDAF-12/GRIP1 lit1-tk-luc reporter; % of 3 µM dafachronic acid response. activation, % at 6.8 µM. 1% of 370,000 active;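 active = activation above the mean over all tested compounds plus 3 SD, cut at about 0.9% in these data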
# hgDAF12 agonist = H. glycines DAF-12 receptor agonists, primary screen, cell-based, luminescence, HEK293, GAL4 fusion, UAS-luciferase; Nuclear hormone receptor DAF-12 (Heterodera glycines), GAL4 fusion; HEK293 GAL4-hgDAF12 UAS-luciferase reporter, agonist luminescence; normalized to butyrate control; activation, % at 6.8 µM; 1.8% of 370,000 active; AID 687014, 2013;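 active = activation above a cutoff set at the mean of all screened compounds plus 3 SD, cut at about 10% in these data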
# DAX1 inh-2 = DAX1 (NR0B1) inhibitors on StAR promoter, primary screen, cell-based, luminescence, SF-1 (NR5A1), full-length DAX-1. HEK293T StAR-luciferase reporter, SF-1/DAX-1 repression relief. inhibition, % at 6.8 µM. 1.1% of 370,000 active;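 active = inhibition above the mean over all tested compounds plus 3 SD, cut at about 3.6% in these data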;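 note: higher inhibition means more luminescence from relief of DAX-1 repression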
# hgDAF12 ag = H. glycines DAF-12 receptor agonists, confirmation, cell-based, luminescence, HEK293, GAL4-LBD fusion; shares compounds with hgDAF12 agonist; HEK293 GAL4-hgDAF12 luciferase reporter, agonist mode; percent of butyrate response; activation, % at 6.8 µM; 80% of 3,300 active; AID 743050, 2013;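 active = mean activation over triplicate wells above the hit cutoff derived from the earlier primary screen, cut at about 11% in these data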
# LXRb DAF12 ctr = LXR agonists, Gal4 luciferase reporter, confirmation, counter-screen for hgDAF-12 agonist project, cell-based, luminescence, HEK293, H. glycines campaign. shares compounds with hgDAF12 agonist. 24 h. activation, % at 6.8 µM. 3,300 tested, under 10 active. AID 743051, 2013;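 active = mean activation of the triplicate above a set limit carried over from the primary screen, none filed active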
# Target sequence (P55055 whole entry, looked up, the tested form may be a part): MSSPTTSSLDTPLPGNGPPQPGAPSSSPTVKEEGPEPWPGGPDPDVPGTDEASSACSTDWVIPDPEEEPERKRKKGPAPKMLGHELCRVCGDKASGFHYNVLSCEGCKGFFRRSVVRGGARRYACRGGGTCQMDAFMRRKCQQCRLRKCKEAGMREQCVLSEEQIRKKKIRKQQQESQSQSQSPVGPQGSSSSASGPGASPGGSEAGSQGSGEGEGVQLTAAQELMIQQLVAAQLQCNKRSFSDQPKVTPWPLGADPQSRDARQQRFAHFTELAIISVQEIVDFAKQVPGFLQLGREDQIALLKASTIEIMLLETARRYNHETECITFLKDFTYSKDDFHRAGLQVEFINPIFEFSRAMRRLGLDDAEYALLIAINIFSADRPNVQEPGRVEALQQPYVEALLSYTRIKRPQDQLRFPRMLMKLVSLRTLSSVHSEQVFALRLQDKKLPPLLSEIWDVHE
# Numbers stand for hits; 0 = inactive; - = not tested or not shown. Most compounds without a hit are left out; they make up all but 4.1% or so of the library.
SMILES,DAX1 inh-1,hcDAF12 agonist,ssDAF-12 act,hgDAF12 agonist,DAX1 inh-2,hgDAF12 ag,LXRb DAF12 ctr
C[C@H]1CN(C(=O)OC(C)(C)C)CCN1c1ccc(N2CC[C@H](O)C2)c(C#N)c1,-,0,0,0,0,-,-
CN1CCN(c2ccc(NC(=O)c3ccc4c(c3)OCCO4)cc2)CC1,0,6.1,0,17,0,11,0
O=C1c2cccn2CC2Cc3ccccc3N12 (stereo unspecified),-,6.5,0,14.6,-,16.9,0
O=C(O)c1ccc(/C=C/c2ccc3cccc(O)c3n2)cc1,0,0,0,15,0,11,0
O=C(Nc1ccc2c(c1)OCCO2)c1ccc(Cl)c(Cl)c1,7.0,0,0,15,0,17,0
O=C(NCCC1=CCCCC1)Nc1ccc2nsnc2c1,0,5.9,0,19.7,3.8,14.2,0
CCN(CC(=O)NCc1cccs1)C(=O)Cc1ccc(C)c(C)c1,0,0,0,0,0,-,-
CC(=O)c1ccc(NC(=O)c2cc3ccccc3o2)cc1,0,0,1.6,14.2,0,18.4,0
Cc1cc(C(=O)CN2C(=O)NC3(CCCCCC3)C2=O)c(C)n1C,0,0,0,0,0,-,-
COc1ccc2cc(-c3ccn[nH]3)ccc2c1,0,0,0,14,0,15,0
CC(=O)NCCC(=O)N1CCc2c([nH]c3ccccc23)C1c1cccc(Cl)c1 (stereo unspecified),0,0,0,0,0,-,-
COc1ccc(-c2cc(C(=O)NCc3ccc(C(F)(F)F)cc3)[nH]n2)c(C)c1,-,0,0,0,0,-,-
CN(CC(=O)Nc1ccc(F)cc1)C(=O)COc1ccccc1Cc1ccccc1,0,0,0,0,0,-,-
Fc1ccc2cnc(-c3ccsc3)cc2c1,-,0,0,14.0,0,0,0
CCN1C(=O)N(C(C)=O)[C@@H]2C[C@H](C(=O)N3CCCC3)[C@H](C)[C@H](c3ccccc3)C[C@@H]21,-,0,0,0,0,-,-
O=c1/c(=C/c2cccc3ccccc23)sc2ncnn12,0,0,0,0,0,-,-
c1ccc2[nH]c(NCc3ccc4c(c3)OCO4)nc2c1,0,0,0,13.6,0,0,0
COc1cc(/C=C2/SC(=S)N(Cc3ccccc3)C2=O)ccc1OCC(=O)O,0,0,0,0,0,-,-
Cc1ccc(S(=O)(=O)N(C)c2ccc(C(=O)Nc3ccccn3)cc2)cc1,0,0,0,0,0,-,-
Cc1ccc(C)c(NC(=O)c2cnn3ccccc23)c1,0,0,0,0,0,-,-
O=C(Nc1cccc(Cl)c1)c1ccc(OC(=S)N2CCOCC2)cc1,0,0,0,19.2,0,0,0
Cc1nc2ccccc2nc(C)c1=NOCc1cccc(F)c1,0,0,0,14.2,0,0,0
O=C(Cc1nnc(NC(=O)c2cccc([N+](=O)[O-])c2)s1)NCc1ccccc1,0,0,0,0,0,-,-
COC(=O)c1cccc(NC(=O)CCN2C(=O)NC(C)(C)C2=O)c1,0,0,0,0,0,-,-
N#C/C(=C(/O)c1ccco1)c1nc2ccccc2[nH]1,5.0,0,1.2,22.1,3.9,22.8,0
C/C(N)=C(/C#N)C(=O)CSc1nnc(-c2ccccc2Br)o1,0,0,0,14.4,3.8,17.1,0
CS/C(N)=N/N=C/c1cc(C)ccc1O,4.3,0,0,18,0,14,0

# Assay outcomes as filed in PubChem.
